# HT1080-NT tox: kills 2HG-producing HT-1080-NT fibrosarcoma cells; HT-1080-NT fibrosarcoma viability, CellTiter-Glo ATP luminescence, 48 h; Potency, µM (highest dose often 46.1 µM), for inactives: at the top dose activity, negative = less viability, actives largely listed as cytotoxic; 360,000 compounds, 1.6% hits; AID 686970;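 note: NT is the 2HG producing partner of a matched IDH1 knockdown line; potency is the fitted concentration of half-maximal effect; 0% = DMSO-treated cells and -100% = media-only wells without cells; nearly all actives have a fitted effect of over 55% in size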
#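 Viability by CellTiter-Glo luminescence after 48 h compound exposure at 37C of HT-1080-NT cells (750/well, RPMI, 5% FBS). % activity scaled between DMSO wells and medium-only wells, then curve-fitted and categorized by curve class.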
# HT1080 IDH1KD tx: HT-1080 IDH1 knockdown cell toxicity (counter line); HT-1080 IDH1 knockdown viability, ATP luminescence, 48 h; Potency, µM (highest dose often 46.1 µM), for the others: at the top dose activity, negative = toxicity, actives largely listed as cytotoxic; 360,000 compounds, 2% hits;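 note: potency is the fitted concentration of half-maximal effect; 0% = DMSO wells and -100% = cell-free medium wells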
#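 Using the IDH1-knockdown HT-1080 line run in the same batch and compound series as the NT line, viability after 48 h at 37 °C was determined by CellTiter-Glo luminescence and expressed as % activity.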
# TDP1 cell CPT: DT40-hTDP1 cell growth loss with CPT. chicken DT40 Tdp1-/-;hTDP1 cells + 20 nM CPT, ATP luminescence, 48 h. 420,000 compounds, 12% hits. Potency, µM (top dose mostly 46.2 µM), without a hit: at the highest dose activity change, negative = growth inhibition, hits mostly inhibitors; note: potency is the fitted concentration of half-maximal effect; nearly all actives have a fitted effect of over 55% in size
#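 Cell growth measured by CellTiter-Glo luminescence after a minimum 48 h, 37 C compound exposure with 20 nM CPT in Tdp1-knockout DT40 cells stably expressing hTDP1, seeded 400/well; qHTS titration format.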
# IL-1B inflam inh: inhibitors of inflammasome signaling (IL-1 beta secretion). THP-1 LPS/ATP IL-1B secretion, AlphaLISA, 16 h; stronger effect = lower value. 360,000 compounds, 4.7% hits. activity change, % at 57.5 µM; in the data active = activity change below about -50%; inconclusive = mostly about -30% to -49%
#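 THP-1 cells pretreated 1 hr with compounds (up to 57.5 uM final), then stimulated with LPS (250 ng/mL final) plus ATP (1.25 mM final); secreted IL-1B measured by AlphaLISA after 16 hr, decreased signal indicating inhibition.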
# ELG1 repair inh: ELG1-dependent DNA repair inhibition; AID 504467; 330,000 compounds, 2.3% hits; Potency, µM (titrated, usually from 46.1 µM), inactives show at the top dose activity change, negative = inhibition, actives largely listed as inhibitors; HEK293T ELG1-luciferase reporter, luminescence, 16 h; DNA damage induced by 5-fluorouridine; note: potency is the fitted concentration of half-maximal effect; nearly all actives have a fitted effect of over 55% in size
#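 Luminescence from the luciferase reporter, measured 30 min after ONE-Glo reagent at room temperature, was the read-out. Beforehand, 2,000 cells per well were exposed for 16 hr at 37 °C to 5-fluorouridine together with compound or vehicle.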
# DT40 TDP1 no CPT: qHTS for Inhibitors of human tyrosyl-DNA phosphodiesterase 1 (TDP1): qHTS in cells in absence of CPT; DT40 Tdp1-/- hTDP1 cells, no CPT, ATP luminescence, 48 h; Potency, µM (titrated, usually from 46.2 µM), for the others: at the top dose activity change, negative = growth inhibition, hits mostly inhibitors; 420,000 compounds, 15% hits; note: potency is the fitted concentration of half-maximal effect; nearly all actives have a fitted effect of over 55% in size
#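 Luminescent ATP content (CellTiter-Glo) served as the growth readout. Knockout chicken DT40 cells expressing human TDP1 were exposed to compounds without camptothecin for a minimum 48 hr at 37 °C.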
# Numbers without * were called inactive; i = inactive; ? = inconclusive; . = no result given; ! = a repeat was not active; [ ] = another dose, or the depositor's remark. This is a sample that favours compounds with a hit; in the whole collection about 19% have one here. Unless noted, calls come from the whole dose curve; as a rule, active = well fitted curve in the direction sought with a large enough effect; inconclusive = small, poorly fitted or top-dose-only effect, or another doubt; inactive = no such curve, though single readings can be large; an effect the other way counts as inactive or inconclusive. Unless noted, % is set by controls: 0 for no effect and ±100 for the full control effect.
SMILES,HT1080-NT tox,HT1080 IDH1KD tx,TDP1 cell CPT,IL-1B inflam inh,ELG1 repair inh,DT40 TDP1 no CPT
Cc1ccc(-c2nnc(N3CCN(C(=O)Cn4c(=O)n(C)c5ccccc54)CC3)c3ccccc23)cc1,0.7%,-24.9%,?,11.0,?,16.4µM*
C=C(C)Cn1c(SCC)nc2ccccc2c1=O,5.4%,11.2%,?,4.5,?,10µM*!
CCOc1cc(CN2CCN(CCOCCO)CC2)ccc1OC,-2.4%,-2.4%[9.24 µM],-5.4%,4.6,?,1.2%
CCCn1c(SCC(N)=O)nc2c(c1=O)C1(CCCC1)Cc1ccccc1-2,0.6%,6.8%,-0.3%,-58.3*,?,9.2%
CCc1nnc(NC(=O)CSc2nc3c([nH]c4ccccc43)c(=O)n2-c2ccc(Cl)cc2)s1,.,.,-26.9%,.,.,-23.0%
COc1ccccc1-c1cc(C(F)(F)F)nc(S(=O)(=O)CCCC(=O)N2CCCCC2C)n1 (stereo unspecified),?,23.1µM*,4.11µM*,-97.1*,?,4.11µM*
O=C1C2N=NN(CC(=O)N3N=C(c4ccccc4)CC3c3ccc([N+](=O)[O-])cc3)C2C(=O)N1c1ccccc1 (stereo unspecified),.,.,.,.,-8.6%,.
O=C1Nc2c(c(=O)[nH]c(=O)n2-c2ccccc2)C1(NS(=O)(=O)c1ccc(Cl)cc1)C(F)(F)F (stereo unspecified),.,.,2.4%,.,.,3.6%
OCCNc1nc(SCc2ccccc2)nc2sc3c(c12)CCC3,-14.3%,-28.4%,?,-13.9,25.1%,14.6µM*
Cc1cnc2c(c1SCC(=O)N(C)c1ccccc1)c(=O)n(C)c(=O)n2C,.,.,-25.9%,.,.,-24.6%
CCCCCOc1ccc(C(C)(O)C(CN2CCOCC2)c2ccccc2)cc1 (stereo unspecified),-9.1%,-2.0%,?,?,-19.9%,20.6µM*
C[C@H]1CN([C@@H](C)CO)C(=O)CCCn2cc(nn2)CO[C@@H]1CN(C)S(C)(=O)=O,-3.2%,-2.5%,23.1%,-28.0,.,-14.4%
CCCC[n+]1c(/C=C/c2c(OC)cc(OC)cc2OC)ccc2ccccc21,.,.,0.316µM*,.,.,0.0891µM*
O=S1(=O)CCOC[C@H](Cc2ccccc2)N1Cc1cccc(F)c1,4.6%,14.6%,-0.5%,-15.4,.,?
CC(Sc1nc(NCc2ccccc2)nc(N(C)C)n1)C(=O)Nc1ccccc1 (stereo unspecified),?,?,23.1µM*,0.0,?,20.6µM*
COc1ncnc2c1ncn2CCCNCCCN1CCCC1=O,14.7%,1.5%,4.3%,8.1,.,-22.6%
COc1ccc(NC(=O)Nc2nnc(N3CCCCCC3)s2)c(OC)c1,.,.,?,.,.,18.4µM*
CC(C)CC1C(=O)N(Cc2cn(CCC3OCCO3)nn2)CCS(=O)(=O)N1Cc1ccc(-c2cccc(N(C)C)c2)cc1 (stereo unspecified),?,-26.6%,?,-17.6,.,20.6µM*
CC1=C(C(=O)N2CCCCCC2)CC(CC(=O)NCCCCc2ccccc2)C(=O)N1Cc1ccccc1 (stereo unspecified),-0.3%,-9.4%,18.4µM*,-22.0,.,20.6µM*
CC1CCC(NC(=O)Cn2cnc3sccc3c2=O)CC1 (stereo unspecified),5.8%[9.24 µM],8.6%,-9.3%,1.1,?,10.8%
Cc1ccc(-c2nc(S(=O)(=O)c3ccc(C)cc3)c(N3CCN(c4ccccc4)CC3)o2)cc1,.,.,-12.6%,.,.,?
O=C1c2ccccc2C(Nc2ccc(-c3nc4ccccc4[nH]3)cc2)N1Cc1ccco1 (stereo unspecified),-4.0%,-13.8%,?,-1.5,?,18.4µM*
COCCn1c(=O)c(-c2cccc(C#N)c2)nc2cnc(N3CCNCC3)nc21,.,.,-6.2%,.,.,?
O=C(NCCCCl)C1CC(=O)N(CCc2ccc(F)cc2)C1 (stereo unspecified),16.7%,1.2%,7.2%,-11.9,8.0%,-16.0%
CCN(CC(=O)Nc1cc(Cl)ccc1C)C(=O)CCS(=O)(=O)c1ccc(C)cc1,-15.0%,-2.1%,-8.4%,-14.1,-6.0%,-25.2%
SMILES,HT1080-NT tox,HT1080 IDH1KD tx,TDP1 cell CPT,IL-1B inflam inh,ELG1 repair inh,DT40 TDP1 no CPT
COc1ccc(C(O)c2nc(-c3cnc4ccccc4c3)cs2)cc1 (stereo unspecified),0.9%,-3.3%,?,19.8,.,14.6µM*
COc1ccc(NC(=O)c2cc(-c3ccco3)nc3ccccc23)cn1,-3.8%,2.6%,?,6.2,-12.9%,20.6µM*
Cc1onc(NC(=O)c2ccc(Cl)cc2Cl)c1Br,17.9%,-6.0%,?,-10.5,?,10.3µM*
C[C@H](NC(=O)c1nc[nH]c1C(=O)N[C@@H](CCCCNC(=O)OC(C)(C)C)C(=O)OC(C)(C)C)c1ccccc1,?,?,?,-52.3*,?,23.1µM*
CCN(CC(=O)Nc1c(F)cccc1F)C(=O)C1CCN(c2ncnc3sc(C)c(C)c23)CC1,-13.6%,-10.7%,20.6µM*,-17.0,?,18.4µM*
COc1cc(C(=O)N/N=C/c2sc(N3CCOCC3)nc2-c2ccccc2)cc(OC)c1OC,-23.3%,-5.5%,-7.5%,-6.5,11.6µM*,-28.9%
COc1ccc(NC(=O)Nc2nnc(C(C)(C)C)s2)cc1,4.8%,2.2%,-26.2%,-25.6,?,?
O=C(NCCNC(=O)c1ccccc1Cl)c1ccco1,8.2%,6.5%,-24.2%,11.2,24.6%,-0.4%
CCOC(=O)C1=C(C)N(c2ccc(OC)cc2)C(=O)/C1=C\c1ccc(O)c(OCC)c1,-0.2%,-5.1%,23.1µM*,36.5,-11.0%,?
Cc1ccc(NC(=O)CSc2ncc3c(n2)-c2ccccc2N(C)S3(=O)=O)c(Cl)c1,.,.,0.731µM*,.,.,0.651µM*
CC1(C2CCN(Cc3c[nH]c4ccccc34)CC2)NC(=O)N(CCN2CCOCC2)C1=O (stereo unspecified),.,.,5.0%,.,.,-23.5%
Cc1ccc(S(=O)(=O)NOCc2ccccc2)cc1,-1.3%,-1.7%,-29.4%,-8.8,-4.0%,?
COc1cccc(N2CCN(Cc3nc4ccccc4c(=O)[nH]3)CC2)c1,-0.8%,2.1%,0.8%,9.4,0.2%,?
COc1ccc(CCNC(=O)NCc2noc3ccccc23)c(OC)c1,.,.,?,.,.,20.6µM*
CN(C)S(=O)(=O)c1ccc2nnn(O)c2c1,11.2%,8.3%,?,7.2,2.7%,?
Cc1cc(C)c(S(=O)(=O)NCC(c2ccc(N(C)C)cc2)N2CCc3ccccc32)c(C)c1 (stereo unspecified),.,.,18.4µM*,.,.,?
Cc1ccc(OCC(=O)NNC(=O)C2CCN(c3ncnc4sc(C)c(C)c34)CC2)cc1,-17.6%,-16.3%,?,-16.5,?,?

# Source: PubChem BioAssay (National Center for Advancing Translational Sciences (NCATS))
